Bioassay records from PubChem BioAssay.
Rows were chosen to be rich in hits. Some 1.4% of all compounds tested hit in one or more screens of this group.
HSV augment – HSV replication enhancement; HSV replication augmentation in cells, fold increase; 0.005% of 220,000 active; maximum fold increase; AID 1956; in the data active means maximum fold increase above about 1.5; tested in PC3 cells
EP2 antag – inhibitors of human EP2 prostaglandin E2 receptor. P43116. C6 glioma cells expressing human EP2, cAMP TR-FRET; cells stimulated with saturating PGE2. inhibition, % at 25 µM. 0.52% of 260,000 active;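 active means percent inhibition above 40 after rounding to a whole number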;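 further: rat C6 glioma host cells with rolipram phosphodiesterase inhibitor present; the protocol text gives 20 µM as final concentration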
Target sequence (P43116 whole entry, looked up): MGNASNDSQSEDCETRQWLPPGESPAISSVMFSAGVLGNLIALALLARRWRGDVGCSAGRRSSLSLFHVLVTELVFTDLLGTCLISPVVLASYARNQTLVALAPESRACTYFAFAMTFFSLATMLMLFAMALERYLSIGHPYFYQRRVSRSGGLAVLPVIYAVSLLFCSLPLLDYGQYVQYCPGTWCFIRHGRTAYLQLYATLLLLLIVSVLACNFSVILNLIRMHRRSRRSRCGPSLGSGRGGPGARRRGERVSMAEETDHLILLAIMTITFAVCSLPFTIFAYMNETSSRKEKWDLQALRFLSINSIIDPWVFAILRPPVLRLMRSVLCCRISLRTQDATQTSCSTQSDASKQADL
Furin inhibitor – human furin inhibition; P09958; purified furin, fluorogenic substrate cleavage; inhibition, % at 20 µM or 30 µM; 0.061% of 220,000 active; in the data active means inhibition above about 25%
Pf gamet viab – P. falciparum stage V gametocyte viability inhibition; P. falciparum stage V gametocytes, ATP luminescence, 24 h; inhibition, % at 10.9 µM; 0.065% of 150,000 active;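 active means inhibition above the mean plus 3 SD of compounds within the control limits, set per campaign, cut at about 38% in these data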
EP2 modulator – modulators of human EP2 prostaglandin E2 receptor; induction, % at 25 µM; P43116; 0.83% of 260,000 active; EP2-expressing cells, cAMP HTRF FRET, PGE2 co-stimulation; AID 940;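 active means compounds whose cAMP rise, as percent of the full-agonist control response, exceeds 60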;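 further: rat C6 glioma line stably carrying human EP2 under a CMV promoter; the protocol text gives 20 µM as final concentration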
EP2 confirm – EP2 receptor cAMP induction, counter-screens negative. 47% of 1,300 active. shares compounds with EP2 modulator. calls only at 20 µM (by protocol). C6 glioma EP2 cells, cAMP HTRF induction; plus low (about EC15) PGE2 agonist;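 active means cAMP induction above 50% in the main assay while under 30% in all four parallel counter assays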;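 further: rat C6 glioma cells stably expressing human EP2 receptor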
Each line names hits and unclear results; the compound was inactive in the other large screens (follow-up assays come after a bar, where shown); ! = repeats disagree.

Oc1cccc(Nc2nc(N3CCOCC3)nc(N3CCOCC3)n2)c1	none (no result: HSV augment, Furin inhibitor)
CCN=C1S/C(=C\c2ccc(O)c(OCC)c2)C(=O)N1CC	EP2 modulator 81.3 | EP2 confirm inactive
CN(C)C(=O)/C(=C\c1ccncc1)NC(=O)c1ccccc1	none
Cc1ccc2c(c1)N(Cc1cccc(Cl)c1)C(=O)c1cccnc1O2	EP2 modulator 71 | EP2 confirm active
CCOc1ccc(Cc2n[nH]c(=S)n2Cc2ccccc2)cc1	EP2 modulator 65.8 | EP2 confirm inactive
CN(Cc1cccs1)c1ncnc2sccc12	none (no result: Pf gamet viab)
Cc1ccc(S(=O)(=O)n2c3ccc(Cl)cc3c3nc(C)sc32)cc1	EP2 modulator 89.9 | EP2 confirm active
CSc1ccc(C2NC(=O)c3ccccc3N2)cc1 (centres undefined)	none (no result: HSV augment, EP2 antag, Furin inhibitor, EP2 modulator)
CC(=O)c1ccc(S(=O)(=O)NCCCC(=O)NCCc2ccccn2)cc1	EP2 modulator 71 | EP2 confirm inactive
COC(=O)c1c(NC(=O)c2cccs2)sc2c1CCC(C)C2 (centres undefined)	EP2 modulator 64 (no result: Pf gamet viab) | EP2 confirm inactive
C(=N\N(Cc1ccccc1)c1ccccc1)/c1cccnc1	EP2 modulator 70 | EP2 confirm active
CC(C)=CCC/C(C)=C/CC/C(C)=C/CSc1ccccc1C(=O)O	EP2 modulator 73.4 (no result: HSV augment, Furin inhibitor, Pf gamet viab) | EP2 confirm inactive
COC(=O)C(=C/C(C)=C/c1cccs1)C(=O)OC	none
COC(=O)c1sc2nc(-c3ccccc3)c3c(c2c1N)CCCC3	EP2 modulator 73 | EP2 confirm inactive
CCCCOc1cc(C)nc(NCc2ccccc2)n1	EP2 modulator 78 (no result: Pf gamet viab) | EP2 confirm active
COc1ccc(-n2c(COc3ccc(Cl)cc3)nnc2SCc2ccc(C#N)cc2)cc1	none (no result: Pf gamet viab) | EP2 confirm inactive
O=C(NCc1nc2ccccc2[nH]1)C1=C[C@H](c2ccccc2)C[C@H](OCCCCO)O1	none
COc1cccc2[nH]c3c(N4CCC(C)CC4)ncnc3c12	EP2 modulator 80.0 (no result: Pf gamet viab) | EP2 confirm active
O=C(COC(=O)c1ccc(S(=O)(=O)N2CCCC2)cc1)Nc1ccc(F)cc1F	EP2 modulator 87.2 | EP2 confirm inactive
CCn1c(=O)cc(O)c2c(=O)n(C)c(=O)n(C)c21	none (no result: HSV augment, EP2 antag)
O=C(Nc1ccc(O)c2c(=O)cc(-c3ccccc3Cl)oc12)c1ccc(Cl)cc1Cl	none
CNC(=S)N(Cc1cccs1)Cc1cc2cc(OC)ccc2[nH]c1=O	none
O=C1c2ccccc2C(=O)N1OCc1ccc(Cl)cc1	none (no result: Pf gamet viab)
COc1ccc([C@@H](C)c2cc3c(cc2O)OCO3)cc1	none (no result: HSV augment, Furin inhibitor, Pf gamet viab)
Cc1noc(C)c1CSc1nc2sc3c(c2c(=O)n1C)CCCC3	EP2 modulator 63.1 (no result: Pf gamet viab) | EP2 confirm inactive
CC1CCC(NC(=O)CN2CCCN(Cc3ccc(F)cc3Cl)C2=O)CC1 (centres undefined)	none (no result: Pf gamet viab)
N#C/C(=C/c1ccncc1)c1nc2ccccc2s1	HSV augment inconclusive
S=c1[nH]nc(-c2ccccc2)n1/N=C/c1ccc(-c2ccccc2Cl)o1	EP2 modulator 78.5 | EP2 confirm active
CCOC(=O)c1c(NC(=O)COC)sc(C(C)=O)c1C	none (no result: Pf gamet viab)
O=C(O)c1csc(N/N=C/c2ccc(Br)cc2)n1	EP2 modulator 72.8 | EP2 confirm inactive
CCOCCCNC(=O)C(c1ccc(C)cc1)N1CCOCC1 (centres undefined)	none (no result: Pf gamet viab)
CC(C)(C)N(Cc1ccccc1)C(=O)c1ccc(Br)o1	EP2 modulator 62.6 | EP2 confirm inactive
CCOC(=O)c1c(NC(=O)CSc2nnnn2CC)sc(C)c1C	none | EP2 confirm inactive
Cc1ccc(OCc2n[nH]c(=S)n2Cc2ccccc2)cc1	EP2 modulator 62.0 | EP2 confirm inactive
CCc1c(-c2n[nH]c(=S)n2Cc2ccccc2)csc1C	none | EP2 confirm inactive
C/C(=N\N(Cc1ccccc1)c1ccccc1)c1cccnc1	EP2 modulator 70 | EP2 confirm inactive
Cc1ccn2c(NC3CCCC3)c(-c3cccs3)nc2c1	none
CC(=O)c1cc(C#N)c(SCc2ccccc2)nc1C	EP2 modulator 72.0 (no result: Pf gamet viab) | EP2 confirm active
CC1(C)CC[C@]2(C(=O)O)CC[C@]3(C)C(=CCC4[C@@]5(C)CC[C@H](O)[C@@](C)(CO)C5CC[C@]43C)C2C1 (some centres undefined)	none (no result: HSV augment, Furin inhibitor, Pf gamet viab)
COCCn1c(SC(C(=O)Nc2cc(C)ccc2OC)c2ccccc2)nnc1-c1ccc(Cl)cc1 (centres undefined)	none | EP2 confirm inactive
COc1ccc(-c2nnc(SCC(=O)c3ccccc3)o2)cc1OC	none (no result: HSV augment, Furin inhibitor, Pf gamet viab)
COC(=O)CSc1nc(-c2ccccc2)nc2ccccc12	EP2 modulator 67.8 | EP2 confirm active
O=S(=O)(c1ccccc1)N(Cc1nc(-c2ccccc2)no1)C1CCCCC1	EP2 modulator 82.5 | EP2 confirm active
CCCCCCCCOC(=O)/C=C/c1c(C)[nH]c(=O)[nH]c1=O	none
Cc1noc(C)c1CSc1ncnc2sc3c(c12)CCC3	EP2 modulator 67.8 (no result: Pf gamet viab) | EP2 confirm inactive
CCN(CC)CCn1c(=S)[nH]c2ccccc2c1=O	none (no result: Pf gamet viab)
Cc1cc2c3c(c1)C1(SCC(=O)N1c1ccc(F)cc1)C(=O)N3C(C)(C)CC2C (centres undefined)	EP2 modulator 67 | EP2 confirm inactive
C=CCOc1nc(-c2ccncc2)nc2ccccc12	EP2 modulator 69 | EP2 confirm active
c1ccc(-c2nn3c(C4CCCCC4)nnc3s2)nc1	none
CCOC(=O)c1c(NC(=O)c2cccnc2)sc(C)c1C	none (no result: Pf gamet viab) | EP2 confirm active
Cc1ccc2c(c1)[C@H]1[C@H](CO2)[C@H](c2ccccc2)[C@]2(C)C(=O)Nc3ccccc3C(=O)N12	none (no result: HSV augment, EP2 antag, Furin inhibitor, EP2 modulator)
Cc1ccc2nc(-c3ccncc3)cc(-c3ccccc3)c2c1	EP2 modulator 92 (no result: Pf gamet viab) | EP2 confirm active
O=C(Nc1ccccc1-c1nc2ccccc2s1)c1ccc(Br)o1	EP2 modulator 77.6 (no result: Pf gamet viab) | EP2 confirm active
O=C(COC(=O)c1ccccc1S(=O)(=O)N1CCCCC1)NCC(F)(F)F	none (no result: Pf gamet viab)
CC(=O)Nc1sc2c(c1C(c1cccs1)N1CCOCC1)CCCC2 (centres undefined)	none (no result: Pf gamet viab) | EP2 confirm inactive
CCC1CCc2c(sc3ncnc(N4CCOCC4)c23)C1 (centres undefined)	none | EP2 confirm active
O=C(O)c1ccc(-c2nc(-c3cccc(C(F)(F)F)c3)cs2)cc1	EP2 modulator 69.9 | EP2 confirm active
CC1(C)Cc2c(c(N3CCCC3)nc3sc4c(N5CCN(CCO)CC5)ncnc4c23)CO1	none (no result: HSV augment, EP2 antag)
CCCN(Cc1cc2cc(C)ccc2[nH]c1=O)C(=O)c1cc(OC)cc(OC)c1	none (no result: HSV augment, Furin inhibitor, Pf gamet viab)
CC1(C)Oc2ccc(C(=O)N3CCCC3)cc2N(CC(=O)N2CCCCC2)C1=O	none (no result: HSV augment, Furin inhibitor, Pf gamet viab)
O=c1[nH]c(/C(Cl)=C/c2cccc(F)c2)nc2cc(C(F)(F)F)ccc12	none
CCN(CC)c1nc(C)nc2c1sc(=S)n2C	none
Cn1cc(C(=O)C(=O)N2CCN(c3ccccc3)CC2)c2ccccc21	none
c1ccc(C[n+]2cccc(-c3ccccc3)c2)cc1	none
